In PubChem BioAssay AID1159580 (chemical genetic matrix, 2015):
Among all 5,500 compounds or so, about 2,000 (36%) were called active. Roughly 18% stayed inconclusive and do not appear here. Rule as the data show it: active = normalized growth mostly below about 0.91 (no sharp cut-off); inconclusive = no clear call, values can overlap the other calls; inactive = mostly above about 0.92. This is one part of the list.

Experiment: chemical genetic growth profiling, strain panel (AID 1159580);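 also: tested at 20 µM; growth read once vehicle control cultures reached saturation at 30 °C; 1 = growth at the plate median or of vehicle wells; lower values mean less growth of the strain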
Conditions: growth OD

Measured: normalized growth

Cc1cc2c3c(c1)c(O)cc(=O)n3CCC2
inactive: S. cerevisiae deletion strains, locus YAL013W, strain DEP1, hits give low values 0.967 | S. cerevisiae deletion strains, locus YBR229C, strain ROT2, hits give low values 0.989 | S. cerevisiae deletion strains, locus YDL101C, strain DUN1, hits give low values 0.981 | S. cerevisiae deletion strains, locus YDL134C, strain PPH21, hits give low values 0.968 | S. cerevisiae deletion strains, locus YDR150W, strain NUM1, hits give low values 1 | S. cerevisiae deletion strains, locus YEL061C, strain CIN8, hits give low values 1.01 | S. cerevisiae deletion strains, locus YGR078C, strain PAC10, hits give low values 0.991 | S. cerevisiae deletion strains, locus YGR229C, strain SMI1, hits give low values 0.974 | S. cerevisiae deletion strains, locus YHR087W, strain rtc3, hits give low values 0.991 | S. cerevisiae deletion strains, locus YJL187C, strain SWE1, hits give low values 0.984 | S. cerevisiae deletion strains, locus YJR043C, strain POL32, hits give low values 0.984 | S. cerevisiae deletion strains, locus YJR075W, strain HOC1, hits give low values 1 | S. cerevisiae deletion strains, locus YKL190W, strain CNB1, hits give low values 0.988 | S. cerevisiae deletion strains, locus YLR058C, strain SHM2 (second series), hits give low values 0.995 | S. cerevisiae deletion strains, locus YLR085C, strain ARP6, hits give low values 0.968 | S. cerevisiae deletion strains, locus YML094W, strain GIM5, hits give low values 1.02 | S. cerevisiae deletion strains, locus YMR219W, strain ESC1, hits give low values 0.969 | S. cerevisiae deletion strains, locus YMR263W, strain SAP30, hits give low values 0.968 | S. cerevisiae deletion strains, locus YNL128W, strain TEP1, hits give low values 0.989 | S. cerevisiae deletion strains, locus YNL153C, strain GIM3, hits give low values 0.971 | S. cerevisiae deletion strains, locus YNL298W, strain CLA4 (second series), hits give low values 1.01 | S. cerevisiae deletion strains, locus YNL322C, strain KRE1, hits give low values 0.993 | S. cerevisiae deletion strains, locus YNR030W, strain Alg12, hits give low values 0.989 | S. cerevisiae deletion strains, locus YOL006C, strain TOP1, hits give low values 1.03 | S. cerevisiae deletion strains, locus YPL055C, strain LGE1, hits give low values 0.88 | S. cerevisiae deletion strains, locus YPL241C, strain CIN2, hits give low values 0.96 | S. cerevisiae deletion strains, locus YPR135W, strain CTF4, hits give low values 0.918 | S. cerevisiae strains, strain wild type, hits give low values 0.967
active: S. cerevisiae deletion strains, locus YHR030C, strain SLT2, hits give low values 0.518 | S. cerevisiae deletion strains, locus YLR039C, strain RIC1, hits give low values 0.544 | S. cerevisiae deletion strains, locus YLR262C, strain YPT6, hits give low values 0.549
